Inconclusive results are not listed. Activity calls are given as the source filed them. Unless noted, the call rests on the fitted dose curve; in most records, active means well fitted curve in the direction sought with a large enough effect; inconclusive means small, poorly fitted or top-dose-only effect, or another doubt; inactive means no such curve, though single readings can be large; an effect the other way counts as inactive or inconclusive.
Tests used:
[1] = qHTS to identify inhibitors of the type 1 interferon - major histocompatibility complex class I in skeletal muscle: primary screen against the NCATS Pharmaceutical Collection (AID 1347407); details: human skeletal muscle cells, IFN-b-induced MHC-I HiBiT luminescence, 24 h; series mostly up to 45.9 µM;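 further: luminescence of HiBiT knocked into endogenous HLA-B as interferon-induced MHC class I level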
How it was run: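 Luminescence from HiBiT-tagged endogenous HLA-B*08:01 served as the read-out of IFN-beta-induced MHC class I in CRISPR-engineered C25cl48 myoblasts. Cells received 4 ng/ml IFN-beta plus compound (high final 46 uM, […]) for 24 h.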

[2] = target: Protein phosphatase 1D (Homo sapiens) (UniProt O15297); assay: RapidFire Mass Spectrometry qHTS Assay for Modulators of WT P53-Induced Phosphatase 1 (WIP1) (AID 1347424); details: WIP1 dephosphorylation of phosphopeptide, RapidFire MS; series mostly up to 63 µM;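 further: amount of dephosphorylated VEPPL-S-QETFS peptide product formed by WIP1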
Sequence of Protein phosphatase 1D (Homo sapiens) (O15297 whole entry, looked up): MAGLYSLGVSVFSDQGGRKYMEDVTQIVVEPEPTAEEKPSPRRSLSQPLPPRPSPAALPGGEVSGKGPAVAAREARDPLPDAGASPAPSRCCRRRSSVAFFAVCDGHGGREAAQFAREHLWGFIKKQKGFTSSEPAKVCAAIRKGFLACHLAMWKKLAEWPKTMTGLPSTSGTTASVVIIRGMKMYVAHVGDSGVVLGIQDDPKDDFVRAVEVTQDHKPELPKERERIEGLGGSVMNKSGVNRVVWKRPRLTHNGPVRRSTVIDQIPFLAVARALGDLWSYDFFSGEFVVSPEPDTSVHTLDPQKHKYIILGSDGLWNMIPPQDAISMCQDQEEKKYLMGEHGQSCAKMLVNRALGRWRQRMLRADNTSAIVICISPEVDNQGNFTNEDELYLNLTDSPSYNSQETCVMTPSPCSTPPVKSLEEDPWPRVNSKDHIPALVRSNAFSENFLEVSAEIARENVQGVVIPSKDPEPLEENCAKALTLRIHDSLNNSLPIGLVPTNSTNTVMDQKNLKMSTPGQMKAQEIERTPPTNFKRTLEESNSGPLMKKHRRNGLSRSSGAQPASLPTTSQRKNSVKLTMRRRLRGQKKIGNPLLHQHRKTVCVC
How it was run: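 WIP1 (10 nM final) was preincubated 1 h at room temperature with compounds in Tris-HCl pH 7.5, 30 mM MgCl2, TCEP, EGTA, BSA; 2 uM VEPPL-pS-QETFS phosphopeptide was added for 5 min, quenched with formic acid, and dephosphorylated product quantified by RapidFire MS.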

[3] = target: Protein phosphatase 1D (Homo sapiens) (UniProt O15297); assay: Rhodamine-PBP qHTS Assay for Modulators of WT P53-Induced Phosphatase 1 (WIP1) (AID 1347425); details: recombinant WIP1, Rhodamine-PBP phosphate fluorescence, real-time; series mostly up to 57.5 µM
How it was run: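 WIP1 (5 nM final) was preincubated with compound for 1 hour at room temperature. It then dephosphorylated 10 uM VEPPL-pS-QETFS peptide in Tris-HCl pH 7.5 with 30 mM MgCl2. Released Pi was detected by 10 uM Rh-PBP fluorescence (ex 525/em 598 nm) read at 1-min intervals for 11 min, as delta f1 - f0.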

[4] = Primary qHTS for inhibitors of La Crosse Virus (LACV) - induced cell death in SH-SY5Y cells (AID 1508616); details: SH-SY5Y LACV cytopathicity rescue, ATP luminescence, 6 d; series mostly up to 4.29 µM;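 further: top concentration of the series differs between compounds; higher means more rescue of cells from virus-induced death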
How it was run: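 Luminescent ATP readout (ATPLite 1step, 5 min room temperature) measured rescue from LACV-induced death after 6 days of infection at 0.01 MOI; normalized to infected DMSO wells and uninfected DMSO wells.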

[5] = target: Calcium and integrin-binding protein 1 (Homo sapiens) (UniProt Q99828); assay: Primary qHTS for Identification of Calcium Integrin Binding Protein 1 (CIB1) Competitor (AID 1508620); details: CIB1-GST / FITC-alphaIIb peptide fluorescence polarization; series mostly up to 114 µM;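 further: GST tagged CIB1 binding a fluorescein labelled alphaIIb integrin peptide tracer; top concentration of the series differs between compounds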
Sequence of Calcium and integrin-binding protein 1 (Homo sapiens) (Q99828 whole entry, looked up): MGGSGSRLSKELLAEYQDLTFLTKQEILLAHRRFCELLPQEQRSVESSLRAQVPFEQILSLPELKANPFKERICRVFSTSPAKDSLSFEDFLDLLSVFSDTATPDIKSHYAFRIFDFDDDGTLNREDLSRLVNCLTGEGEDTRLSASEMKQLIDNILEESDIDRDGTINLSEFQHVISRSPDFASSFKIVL
How it was run: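 Fluorescence polarization competition: CIB1-GST (1 uM final) preincubated with compound 15 min at room temperature, then FITC-labeled alphaIIb peptide (100 nM final) added for another 15 min. Polarization read at Ex 480/Em 540.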

[6] = A High-Content qHTS Against Drug Library for the Identification of Small Molecules that Inhibit DYT1 Early Onset Primary Dystonia-Associated Cell Pathology (AID 1645839; calls by dose curve); details: HEK293 Flp-In EGFP-delE TorsinA, punctate imaging, 48 h; series mostly up to 46.1 µM
How it was run: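 Readout: %pathology, the punctate EGFP-TorsinA distribution from imaging, as the primary channel and cell count as the toxicity counterscreen. HEK293 Flp-In cells expressing delE TorsinA were induced with tetracycline and treated with compound for 48 h.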

[7] = Primary qHTS for small molecule stabilizers of the endoplasmic reticulum resident proteome: Secreted ER Calcium Modulated Protein (SERCaMP) assay (AID 1508630); details: SH-SY5Y GLuc-SERCaMP (Gaussia luciferase released on ER calcium loss) secretion, thapsigargin, luminescence; series mostly up to 38.4 µM
How it was run: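 GLuc-SERCaMP-expressing SH-SY5Y cells, pretreated 16 h with compound, are challenged with thapsigargin to empty ER calcium stores; after 4 h, coelenterazine is added directly to the medium and luminescence is imaged.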

Measured: Potency

CC(C(=O)O)c1cccc(Oc2ccccc2)c1 (stereo unspecified)
inactive: [1] | [2] | [3] | [4] | [5] | [6]

CN1CCN(C2=Nc3ccccc3Sc3ccc(Cl)cc32)CC1
inactive: [1] | [2] | [3] | [4] | [5] | [6]

Cc1cc(-c2ccccc2)nnc1NCCN1CCOCC1
inactive: [1] | [2] | [3] | [4] | [5] | [7] | [6]

CNCCc1ccccn1
inactive: [1] | [2] | [3] | [4] | [5] | [7] | [6]

CN(C)CCC[C@@]1(c2ccc(F)cc2)OCc2cc(C#N)ccc21
inactive: [1] | [2] | [3] | [4] | [5] | [7] | [6]

CCN(CC)CCOC(=O)C(Cc1cccc2ccccc12)CC1CCCO1 (stereo unspecified)
inactive: [1] | [2] | [3] | [4] | [5] | [6]

O=C(Oc1cccc2cccnc12)c1ccccc1
inactive: [1] | [2] | [3] | [4] | [5] | [7] | [6]

NC(=S)N/N=C/c1cccnc1
inactive: [1] | [2] | [3] | [4] | [5] | [6]

CC(=O)Nc1ccc(S(=O)(=O)Nc2ccc([N+](=O)[O-])cc2)cc1
inactive: [1] | [2] | [3] | [4] | [5] | [7] | [6]

OCc1ccccn1
inactive: [1] | [2] | [3] | [4] | [5] | [7] | [6]

From PubChem BioAssay (NCATS)
